# According to article PMC8384837, “Expanding the binding specificity for RNA recognition by a PUF domain”:
# Target: PUM1 PUF domain R1-KVV (Homo sapiens, UniProt Q14671 828-1176, S863K;R864V;Q867V)
# Test: yeast three-hybrid, YBZ-1, SC-Leu-His + 0.5 mM 3-AT, 4 days
# Settings: tags: N-Gal4 AD-HA kept; label: inside an RPR1-promoter hybrid RNA with tandem MS2 sites; ssRNA
# Procedure, shortened: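 Pumilio-1 PUF domain libraries, randomized at the three base-contacting residues of each repeat, were co-expressed with matching RNA elements from a centromeric plasmid in strain YBZ-1, which carries a LexA–MS2 coat fusion and a HIS3 reporter. Transformants grew for four days on SC-Leu (input) or on SC-Leu-His + 0.5 mM 3-AT (selection), and the repeat regions were PCR-amplified and Illumina-sequenced. The interaction score is the log change in variant frequency from input to selection. That logarithm is base 2, with a pseudocount of 1 where a variant was absent.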
# Sequence of PUM1 PUF domain R1-KVV (Q14671 828-1176 S863K/R864V/Q867V): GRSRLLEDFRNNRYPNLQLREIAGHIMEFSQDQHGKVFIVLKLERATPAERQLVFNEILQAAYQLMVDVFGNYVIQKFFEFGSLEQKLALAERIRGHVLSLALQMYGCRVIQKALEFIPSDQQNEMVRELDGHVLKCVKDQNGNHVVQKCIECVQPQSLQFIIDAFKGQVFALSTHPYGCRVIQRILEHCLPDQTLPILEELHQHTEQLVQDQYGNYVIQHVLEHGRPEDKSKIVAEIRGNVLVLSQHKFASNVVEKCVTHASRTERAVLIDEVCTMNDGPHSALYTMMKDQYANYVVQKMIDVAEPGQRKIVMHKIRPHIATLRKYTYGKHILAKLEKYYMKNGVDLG
row,Sequence,binding signal
1,GGCUAGAACUAGUGGAUCCCCCGGCGCCCGGCGGCUCGAGCCCGGGUAAGUGUAAAUUGUCUGCAUGCCGCCGGGCGCCAUGCCUGCAGGUCGACUCUAGAAAACAUG,5.82 log2 enrichment (interaction score)
2,GGCUAGAACUAGUGGAUCCCCCGGCGCCCGGCGGCUCGAGCCCGGGUAAGUGUAAAUCGUCUGCAUGCCGCCGGGCGCCAUGCCUGCAGGUCGACUCUAGAAAACAUG,5.35 log2 enrichment (interaction score)
3,GGCUAGAACUAGUGGAUCCCCCGGCGCCCGGCGGCUCGAGCCCGGGUAAGUGUAAAUGGUCUGCAUGCCGCCGGGCGCCAUGCCUGCAGGUCGACUCUAGAAAACAUG,1.3 log2 enrichment (interaction score)
